Measurements: PMC5540273 (PLoS ONE, 2017)
Read-outs that look alike come from different tables or passages of the source.

Tests used:
Conditions in all cases: n = 1
[1] = tested on: ROCK1
[2] = tested on: ROCK2
[3] = tested on: ROS1
[4] = tested on: RPS6KA4(Kin.Dom.1-N-terminal)
[5] = tested on: RPS6KA4(Kin.Dom.2-C-terminal)
[6] = tested on: RPS6KA5(Kin.Dom.1-N-terminal)
[7] = tested on: RPS6KA5(Kin.Dom.2-C-terminal)
[8] = tested on: T1, RSK1(Kin.Dom.1-N-terminal)
T1 construct: gene RPS6KA1

[9] = tested on: T2, RSK1(Kin.Dom.2-C-terminal)
T2 construct: gene RPS6KA1

[10] = tested on: T3, RSK2(Kin.Dom.1-N-terminal)
T3 construct: gene RPS6KA3

[11] = concentration: 1 μM, replicates: in singlicate
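Note: KINOMEscan kinase panel screen.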

## CCn1c(-c2ccccn2)nc2cnccc21 [SB-736398]
[1]; [11]
  %Inh: 14%
[2]; [11]
  %Inh: 30%
[3]; [11]
  %Inh: 0%
[4]; [11]
  %Inh: 13%
[5]; [11]
  %Inh: 0%
[6]; [11]
  %Inh: 15%
[7]; [11]
  %Inh: 0%
[8]; [11]
  %Inh: 65%
[9]; [11]
  %Inh: 0%
[10]; [11]
  %Inh: 15%

## O=C(Nc1n[nH]c2cc(-c3cccc(F)c3F)ccc12)C1CC1 [SB-733894]
[1]; [11]
  %Inh: 0%
[2]; [11]
  %Inh: 9%
[3]; [11]
  %Inh: 7%
[4]; [11]
  %Inh: 0%
[5]; [11]
  %Inh: 2%
[6]; [11]
  %Inh: 0%
[7]; [11]
  %Inh: 2%
[8]; [11]
  %Inh: 13%
[9]; [11]
  %Inh: 6%
[10]; [11]
  %Inh: 0%

## Cl.O=C(Nc1cccc(-c2nn3ncccc3c2-c2ccnc(Nc3cccnc3)n2)c1)c1c(F)cccc1F [GSK312879]
[1]; [11]
  %Inh: 0%
[2]; [11]
  %Inh: 0%
[3]; [11]
  %Inh: 0%
[4]; [11]
  %Inh: 20%
[5]; [11]
  %Inh: 0%
[6]; [11]
  %Inh: 9%
[7]; [11]
  %Inh: 0%
[8]; [11]
  %Inh: 8%
[9]; [11]
  %Inh: 10%
[10]; [11]
  %Inh: 27%

## Cl.NC(=O)c1cccc(Nc2nccc(Nc3ccc(Oc4cccc(Cl)c4)c(Cl)c3)n2)c1 [GW659008]
[1]; [11]
  %Inh: 0%
[2]; [11]
  %Inh: 0%
[3]; [11]
  %Inh: 0%
[4]; [11]
  %Inh: 0%
[5]; [11]
  %Inh: 0%
[6]; [11]
  %Inh: 5%
[7]; [11]
  %Inh: 11%
[8]; [11]
  %Inh: 0%
[9]; [11]
  %Inh: 0%
[10]; [11]
  %Inh: 8%

## COc1cc2nccc(Nc3ccc(NC(=O)c4ccc(C)cc4)c(O)c3)c2cc1OC.Cl [GW440132]
[1]; [11]
  %Inh: 0%
[2]; [11]
  %Inh: 4%
[3]; [11]
  %Inh: 47%
[4]; [11]
  %Inh: 11%
[5]; [11]
  %Inh: 0%
[6]; [11]
  %Inh: 18%
[7]; [11]
  %Inh: 0%
[8]; [11]
  %Inh: 9%
[9]; [11]
  %Inh: 0%
[10]; [11]
  %Inh: 7%

## COc1cc2ncnc(Nc3ccc4nc(-c5ccccc5)[nH]c4c3)c2cc1OC.Cl [GW282450]
[1]; [11]
  %Inh: 18%
[2]; [11]
  %Inh: 30%
[3]; [11]
  %Inh: 47%
[4]; [11]
  %Inh: 6%
[5]; [11]
  %Inh: 0%
[6]; [11]
  %Inh: 11%
[7]; [11]
  %Inh: 3%
[8]; [11]
  %Inh: 0%
[9]; [11]
  %Inh: 0%
[10]; [11]
  %Inh: 0%

## Cc1ccccc1-n1cnc2c(N)ncnc21 [SKF-97510]
[1]; [11]
  %Inh: 0%
[2]; [11]
  %Inh: 0%
[3]; [11]
  %Inh: 0%
[4]; [11]
  %Inh: 0%
[5]; [11]
  %Inh: 0%
[6]; [11]
  %Inh: 0%
[7]; [11]
  %Inh: 0%
[8]; [11]
  %Inh: 18%
[9]; [11]
  %Inh: 93%
[10]; [11]
  %Inh: 0%

## Cc1ccc(NC(=O)Nc2cccc(C(F)(F)F)c2)cc1 [GSK955403]
[1]; 1 µM
  %Inh: 0%
[2]; 1 µM
  %Inh: 0%
[3]; 1 µM
  %Inh: 0%
[4]; 1 µM
  %Inh: 0%
[5]; 1 µM
  %Inh: 1%
[6]; 1 µM
  %Inh: 3%
[7]; 1 µM
  %Inh: 6%
[8]; 1 µM
  %Inh: 1%
[9]; 1 µM
  %Inh: 6%
[10]; 1 µM
  %Inh: 0%

## Clc1cc(Cl)cc(Nc2ccnc(Nc3cc(Cl)cc(Cl)c3)n2)c1 [GSK175726]
[1]; [11]
  %Inh: 4%
[2]; [11]
  %Inh: 0%
[3]; [11]
  %Inh: 37%
[4]; [11]
  %Inh: 0%
[5]; [11]
  %Inh: 0%
[6]; [11]
  %Inh: 8%
[7]; [11]
  %Inh: 9%
[8]; [11]
  %Inh: 1%
[9]; [11]
  %Inh: 26%
[10]; [11]
  %Inh: 0%

## Cc1c(O)cccc1Nc1ccnc2ccc(C(F)(F)F)cc12.Cl [GW466413]
[1]; [11]
  %Inh: 10%
[2]; [11]
  %Inh: 20%
[3]; [11]
  %Inh: 3%
[4]; [11]
  %Inh: 17%
[5]; [11]
  %Inh: 0%
[6]; [11]
  %Inh: 32%
[7]; [11]
  %Inh: 0%
[8]; [11]
  %Inh: 0%
[9]; [11]
  %Inh: 2%
[10]; [11]
  %Inh: 0%

## Fc1cc(Cl)ccc1Nc1ccnc2cc(I)ccc12 [GW551191]
[1]; [11]
  %Inh: 2%
[2]; [11]
  %Inh: 17%
[3]; [11]
  %Inh: 0%
[4]; [11]
  %Inh: 10%
[5]; [11]
  %Inh: 0%
[6]; [11]
  %Inh: 13%
[7]; [11]
  %Inh: 0%
[8]; [11]
  %Inh: 8%
[9]; [11]
  %Inh: 50%
[10]; [11]
  %Inh: 11%

## Cc1cccc(-c2cc(Nc3ccncc3)c3ccccc3n2)n1 [GSK223675]
[1]; [11]
  %Inh: 0%
[2]; [11]
  %Inh: 0%
[3]; [11]
  %Inh: 0%
[4]; [11]
  %Inh: 0%
[5]; [11]
  %Inh: 0%
[6]; [11]
  %Inh: 5%
[7]; [11]
  %Inh: 100%
[8]; [11]
  %Inh: 30%
[9]; [11]
  %Inh: 35%
[10]; [11]
  %Inh: 0%

## CS(=O)(=O)c1ccc(-c2c(-c3ncn[nH]3)sc(N3CCOCC3)c2C#N)cc1
[1]; [11]
  %Inh: 0%
[2]; [11]
  %Inh: 15%
[3]; [11]
  %Inh: 14%
[4]; [11]
  %Inh: 4%
[5]; [11]
  %Inh: 0%
[6]; [11]
  %Inh: 0%
[7]; [11]
  %Inh: 0%
[8]; [11]
  %Inh: 16%
[9]; [11]
  %Inh: 14%
[10]; [11]
  %Inh: 4%

## O=c1cc(N2CCOCC2)nc2n(Cc3cccc(Cl)c3Cl)ccn12 [GSK2286295]
[1]; [11]
  %Inh: 0%
[2]; [11]
  %Inh: 34%
[3]; [11]
  %Inh: 7%
[4]; [11]
  %Inh: 17%
[5]; [11]
  %Inh: 0%
[6]; [11]
  %Inh: 11%
[7]; [11]
  %Inh: 0%
[8]; [11]
  %Inh: 22%
[9]; [11]
  %Inh: 0%
[10]; [11]
  %Inh: 0%

## CN1C(=O)C(Nc2ccc(Cl)c(C(=O)O)c2)=C(c2ccc(Cl)cc2)C1=O [SB-404290]
[1]; [11]
  %Inh: 5%
[2]; [11]
  %Inh: 0%
[3]; [11]
  %Inh: 18%
[4]; [11]
  %Inh: 0%
[5]; [11]
  %Inh: 2%
[6]; [11]
  %Inh: 0%
[7]; [11]
  %Inh: 0%
[8]; [11]
  %Inh: 0%
[9]; [11]
  %Inh: 12%
[10]; [11]
  %Inh: 28%

## COc1cc(Nc2nccc(N3CCC(NC(=O)Nc4cc(C)ccc4C)C3)n2)cc(OC)c1OC (stereo not drawn) [GSK1379762]
[1]; [11]
  %Inh: 12%
[2]; [11]
  %Inh: 2%
[3]; [11]
  %Inh: 42%
[4]; [11]
  %Inh: 8%
[5]; [11]
  %Inh: 0%
[6]; [11]
  %Inh: 22%
[7]; [11]
  %Inh: 2%
[8]; [11]
  %Inh: 2%
[9]; [11]
  %Inh: 0%
[10]; [11]
  %Inh: 0%

## CN(C)CCN(C)C(=O)c1cc(-c2ccncc2)c(-c2ccc(Cl)c(O)c2)o1.Cl.Cl [SB-710397]
[1]; [11]
  %Inh: 26%
[2]; [11]
  %Inh: 17%
[3]; [11]
  %Inh: 0%
[4]; [11]
  %Inh: 13%
[5]; [11]
  %Inh: 0%
[6]; [11]
  %Inh: 10%
[7]; [11]
  %Inh: 2%
[8]; [11]
  %Inh: 25%
[9]; [11]
  %Inh: 25%
[10]; [11]
  %Inh: 8%

## Cc1cc(-c2ccc3c(c2)CC[C@@H](N[C@@H](C)c2ccccc2)C3)cnc1N.Cl [GW412617]
[1]; [11]
  %Inh: 7%
[2]; [11]
  %Inh: 5%
[3]; [11]
  %Inh: 15%
[4]; [11]
  %Inh: 16%
[5]; [11]
  %Inh: 0%
[6]; [11]
  %Inh: 6%
[7]; [11]
  %Inh: 0%
[8]; [11]
  %Inh: 0%
[9]; [11]
  %Inh: 8%
[10]; [11]
  %Inh: 4%
